In ChEMBL document CHEMBL3988442, “University of Dundee, Small-Polar-MMV Screening Library” (2021):
For some assays here: Potency and affinity values are given separately.

Tests used:
Parameters in all cases: scale not given: direction of the effect not stated beside the values
[1] = target: Protein translocase subunit SecA (Escherichia coli (strain K12)) (UniProt P10408); assay: Assay to Identify E. coli SecA ATPase Inhibitors; assay type: functional; conditions: 30 µM
[2] = target: T1, Ubiquitin-activating enzyme e1, putative (Leishmania donovani (strain BPK282A1)) (UniProt E9BSI1); assay: Leishmania donovani Ubiquitin Activating Enzyme (LdE1); assay type: functional; conditions: 30 µM
T1 sequence (whole entry): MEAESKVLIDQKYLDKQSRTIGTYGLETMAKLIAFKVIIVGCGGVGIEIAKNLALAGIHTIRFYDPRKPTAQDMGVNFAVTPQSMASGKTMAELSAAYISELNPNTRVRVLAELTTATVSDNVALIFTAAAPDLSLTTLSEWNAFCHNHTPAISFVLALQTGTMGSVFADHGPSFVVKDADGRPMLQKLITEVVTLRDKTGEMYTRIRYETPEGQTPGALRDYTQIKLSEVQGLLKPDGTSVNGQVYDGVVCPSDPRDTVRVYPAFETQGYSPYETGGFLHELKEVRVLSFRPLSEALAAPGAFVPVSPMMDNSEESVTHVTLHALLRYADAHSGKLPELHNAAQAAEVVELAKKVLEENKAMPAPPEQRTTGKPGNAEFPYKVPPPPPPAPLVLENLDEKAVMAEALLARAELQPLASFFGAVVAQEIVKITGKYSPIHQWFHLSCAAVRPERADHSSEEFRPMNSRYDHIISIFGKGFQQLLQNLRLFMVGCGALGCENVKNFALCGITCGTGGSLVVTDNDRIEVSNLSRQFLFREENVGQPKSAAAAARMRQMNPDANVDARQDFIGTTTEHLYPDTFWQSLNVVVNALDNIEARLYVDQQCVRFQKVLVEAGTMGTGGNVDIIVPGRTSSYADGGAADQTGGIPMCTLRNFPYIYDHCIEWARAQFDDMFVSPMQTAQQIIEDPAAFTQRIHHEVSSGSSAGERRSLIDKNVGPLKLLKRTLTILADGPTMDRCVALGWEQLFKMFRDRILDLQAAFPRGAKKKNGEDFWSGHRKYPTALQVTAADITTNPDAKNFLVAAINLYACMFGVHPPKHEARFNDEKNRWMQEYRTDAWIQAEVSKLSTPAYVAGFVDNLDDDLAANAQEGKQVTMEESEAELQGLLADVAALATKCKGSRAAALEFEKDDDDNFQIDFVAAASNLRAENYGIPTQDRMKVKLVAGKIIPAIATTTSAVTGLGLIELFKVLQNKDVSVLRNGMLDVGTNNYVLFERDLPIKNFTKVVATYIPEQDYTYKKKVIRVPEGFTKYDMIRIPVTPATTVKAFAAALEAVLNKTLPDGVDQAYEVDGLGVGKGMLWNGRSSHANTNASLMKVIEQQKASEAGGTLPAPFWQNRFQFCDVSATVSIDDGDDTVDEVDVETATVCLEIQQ

[3] = target: AMP-activated protein kinase, AMPK (Homo sapiens) (UniProt P54646+O43741+P54619+Q9UGJ0+Q9Y478+Q13131+Q9UGI9); assay: AMP-dependent Kinase enzyme assay. An in vitro enzyme assay that detects ADP turnover that is directly proportional to AMPK activity. This uses naive AMPK that is activated during the assay with MK-8722; assay type: functional; conditions: 30 µM
[4] = target: Sialic acid-binding Ig-like lectin 9 (Homo sapiens) (UniProt Q9Y336); assay: Hs-Siglec9 ALPHAscreen SOP 20170721; conditions: 10 µM
Trypanosoma cruzi = assay: Trypanosoma cruzi phosphomannomutase and mannose-1-phosphate guanylyltransferase assay; assay type: functional; conditions: 10 µM
[5] = target: T2, Arginase-2, mitochondrial (Homo sapiens) (UniProt P78540); assay: in vitro enzyme assay to detect the production of urea directly proportional to the activity of Arginase II; assay type: functional; conditions: 33.3 µM; further: in the data most compounds retested in dose-response had high values
T2 sequence (whole entry): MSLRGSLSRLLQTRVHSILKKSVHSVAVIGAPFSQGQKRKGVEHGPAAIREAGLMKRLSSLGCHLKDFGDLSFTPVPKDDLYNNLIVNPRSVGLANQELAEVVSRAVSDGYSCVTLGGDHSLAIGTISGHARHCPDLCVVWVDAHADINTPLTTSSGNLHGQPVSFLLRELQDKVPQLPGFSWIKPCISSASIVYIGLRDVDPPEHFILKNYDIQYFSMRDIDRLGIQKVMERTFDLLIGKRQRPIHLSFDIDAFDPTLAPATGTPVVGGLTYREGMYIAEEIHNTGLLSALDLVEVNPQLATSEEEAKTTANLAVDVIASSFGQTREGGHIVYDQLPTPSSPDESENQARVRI

[6] = target: T3, Proteasome subunit beta (Trypanosoma cruzi) (UniProt O96673); assay: Trypanosoma cruzi proteasome chymotrypsin-like activity (TcProtChymo) assay.; further: in the data most compounds retested in dose-response had high values; assay type: functional; conditions: 9.37 µM
T3 sequence (whole entry): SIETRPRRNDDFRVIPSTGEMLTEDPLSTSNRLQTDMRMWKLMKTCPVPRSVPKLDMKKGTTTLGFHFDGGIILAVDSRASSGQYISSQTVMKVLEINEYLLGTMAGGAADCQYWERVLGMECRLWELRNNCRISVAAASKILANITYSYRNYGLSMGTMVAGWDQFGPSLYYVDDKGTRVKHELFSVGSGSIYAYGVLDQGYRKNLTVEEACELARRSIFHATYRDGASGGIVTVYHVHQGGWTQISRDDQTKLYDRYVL

Homo sapiens = organism: Homo sapiens; assay: To identify inhibition of the IFN signalling (Jak-Stat) pathway via expression of an eGFP reporter gene under the control of an IFN-stimulated response element (ISRE) containing MxA promoter.; assay type: functional; conditions: 30 µM
[7] = target: T4, Tyrosyl-tRNA synthetase, putative (Trypanosoma cruzi (strain CL Brener)) (UniProt Q4DSP6); assay: Trypanosoma cruzi tyrosyl tRNA synthetase (TcYRS) _High Tyrosine SOP; assay type: functional; conditions: 30 µM; further: in the data most compounds retested in dose-response had high values
T4 sequence (whole entry): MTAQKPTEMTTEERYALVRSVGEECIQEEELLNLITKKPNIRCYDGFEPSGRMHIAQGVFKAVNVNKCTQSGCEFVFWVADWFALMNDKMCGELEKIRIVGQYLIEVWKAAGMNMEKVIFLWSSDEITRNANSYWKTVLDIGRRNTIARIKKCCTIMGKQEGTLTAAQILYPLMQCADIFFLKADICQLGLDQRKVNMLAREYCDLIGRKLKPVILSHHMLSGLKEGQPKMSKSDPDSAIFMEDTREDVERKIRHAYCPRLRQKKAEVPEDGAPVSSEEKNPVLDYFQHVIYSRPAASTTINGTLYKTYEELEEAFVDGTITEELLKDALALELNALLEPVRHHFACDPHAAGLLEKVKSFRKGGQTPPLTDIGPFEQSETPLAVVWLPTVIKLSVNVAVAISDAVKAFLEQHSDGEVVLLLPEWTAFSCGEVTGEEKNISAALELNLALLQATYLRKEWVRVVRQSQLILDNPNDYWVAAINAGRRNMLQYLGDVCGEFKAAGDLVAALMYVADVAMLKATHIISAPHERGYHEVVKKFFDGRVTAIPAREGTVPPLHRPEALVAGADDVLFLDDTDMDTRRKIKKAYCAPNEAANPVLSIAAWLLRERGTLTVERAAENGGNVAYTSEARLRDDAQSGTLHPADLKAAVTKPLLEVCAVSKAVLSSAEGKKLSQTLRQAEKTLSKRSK

[8] = target: T4, Tyrosyl-tRNA synthetase, putative (Trypanosoma cruzi (strain CL Brener)); assay: Trypanosoma cruzi tyrosyl tRNA synthetase (TcYRS) SOP; assay type: functional; conditions: 30 µM
[9] = target: Chromo domain-containing protein 1 (Saccharomyces cerevisiae (strain ATCC 204508 / S288c) (Baker's yeast)) (UniProt P32657); assay: ScCHD-1 Enzyme Inhibition Assay; assay type: functional; conditions: 30 µM; further: in the data most compounds retested in dose-response had high values
Chromo domain-containing protein 1 (Saccharomyces cerevisiae (strain ATCC 204508 / S288c) (Baker's yeast)), sequence (P32657 whole entry, the tested form may be a part): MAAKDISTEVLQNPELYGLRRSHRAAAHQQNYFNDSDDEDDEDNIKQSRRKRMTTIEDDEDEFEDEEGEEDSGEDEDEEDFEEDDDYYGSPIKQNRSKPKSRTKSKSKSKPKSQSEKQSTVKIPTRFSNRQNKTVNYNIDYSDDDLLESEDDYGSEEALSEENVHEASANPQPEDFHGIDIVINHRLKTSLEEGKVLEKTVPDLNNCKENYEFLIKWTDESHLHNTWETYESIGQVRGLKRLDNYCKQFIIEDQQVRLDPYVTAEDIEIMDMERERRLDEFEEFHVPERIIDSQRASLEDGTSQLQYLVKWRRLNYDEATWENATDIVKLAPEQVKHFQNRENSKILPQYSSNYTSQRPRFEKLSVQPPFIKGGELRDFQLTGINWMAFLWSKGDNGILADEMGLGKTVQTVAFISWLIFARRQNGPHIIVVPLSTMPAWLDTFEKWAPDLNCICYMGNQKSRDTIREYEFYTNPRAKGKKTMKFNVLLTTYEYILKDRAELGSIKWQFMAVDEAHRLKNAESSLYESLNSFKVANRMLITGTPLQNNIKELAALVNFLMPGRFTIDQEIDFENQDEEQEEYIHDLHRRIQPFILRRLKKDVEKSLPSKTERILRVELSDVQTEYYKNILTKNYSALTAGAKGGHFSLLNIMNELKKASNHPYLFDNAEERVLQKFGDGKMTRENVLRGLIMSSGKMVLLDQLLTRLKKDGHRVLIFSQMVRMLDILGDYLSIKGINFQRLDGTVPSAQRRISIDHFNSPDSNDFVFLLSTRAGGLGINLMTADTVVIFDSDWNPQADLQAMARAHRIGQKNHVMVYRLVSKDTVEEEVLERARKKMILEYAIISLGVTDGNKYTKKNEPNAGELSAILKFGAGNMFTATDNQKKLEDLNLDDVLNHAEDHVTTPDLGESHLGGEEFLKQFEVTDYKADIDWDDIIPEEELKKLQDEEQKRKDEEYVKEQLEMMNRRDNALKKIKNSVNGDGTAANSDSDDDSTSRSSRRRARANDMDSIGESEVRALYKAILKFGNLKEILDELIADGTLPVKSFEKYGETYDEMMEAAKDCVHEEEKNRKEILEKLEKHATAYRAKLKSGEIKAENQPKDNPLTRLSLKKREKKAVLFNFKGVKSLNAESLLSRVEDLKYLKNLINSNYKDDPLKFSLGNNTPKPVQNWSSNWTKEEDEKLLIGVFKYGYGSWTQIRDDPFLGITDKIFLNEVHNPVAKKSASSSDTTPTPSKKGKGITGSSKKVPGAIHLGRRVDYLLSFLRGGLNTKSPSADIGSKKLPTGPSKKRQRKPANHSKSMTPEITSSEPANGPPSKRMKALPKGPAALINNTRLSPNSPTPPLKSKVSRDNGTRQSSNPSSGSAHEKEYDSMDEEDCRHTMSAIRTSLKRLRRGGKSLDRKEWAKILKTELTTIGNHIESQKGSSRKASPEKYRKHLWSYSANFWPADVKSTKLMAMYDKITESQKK

Sialic acid-binding Ig-like lectin 9 (Homo sapiens), sequence (Q9Y336 whole entry): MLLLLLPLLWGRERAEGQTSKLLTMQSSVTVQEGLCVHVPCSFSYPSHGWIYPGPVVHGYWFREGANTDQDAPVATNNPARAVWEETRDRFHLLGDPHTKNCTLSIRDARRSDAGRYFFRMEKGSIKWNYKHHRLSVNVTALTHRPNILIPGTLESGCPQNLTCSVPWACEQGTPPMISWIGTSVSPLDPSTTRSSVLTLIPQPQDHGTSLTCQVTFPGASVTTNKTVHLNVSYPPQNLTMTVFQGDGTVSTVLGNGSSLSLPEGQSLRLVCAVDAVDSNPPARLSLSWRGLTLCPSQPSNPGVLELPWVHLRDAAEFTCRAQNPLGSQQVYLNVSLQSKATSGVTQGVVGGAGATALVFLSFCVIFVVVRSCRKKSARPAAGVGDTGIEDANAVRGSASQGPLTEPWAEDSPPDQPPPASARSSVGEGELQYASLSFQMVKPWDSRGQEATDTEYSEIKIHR
Protein translocase subunit SecA (Escherichia coli (strain K12)), sequence (P10408 whole entry): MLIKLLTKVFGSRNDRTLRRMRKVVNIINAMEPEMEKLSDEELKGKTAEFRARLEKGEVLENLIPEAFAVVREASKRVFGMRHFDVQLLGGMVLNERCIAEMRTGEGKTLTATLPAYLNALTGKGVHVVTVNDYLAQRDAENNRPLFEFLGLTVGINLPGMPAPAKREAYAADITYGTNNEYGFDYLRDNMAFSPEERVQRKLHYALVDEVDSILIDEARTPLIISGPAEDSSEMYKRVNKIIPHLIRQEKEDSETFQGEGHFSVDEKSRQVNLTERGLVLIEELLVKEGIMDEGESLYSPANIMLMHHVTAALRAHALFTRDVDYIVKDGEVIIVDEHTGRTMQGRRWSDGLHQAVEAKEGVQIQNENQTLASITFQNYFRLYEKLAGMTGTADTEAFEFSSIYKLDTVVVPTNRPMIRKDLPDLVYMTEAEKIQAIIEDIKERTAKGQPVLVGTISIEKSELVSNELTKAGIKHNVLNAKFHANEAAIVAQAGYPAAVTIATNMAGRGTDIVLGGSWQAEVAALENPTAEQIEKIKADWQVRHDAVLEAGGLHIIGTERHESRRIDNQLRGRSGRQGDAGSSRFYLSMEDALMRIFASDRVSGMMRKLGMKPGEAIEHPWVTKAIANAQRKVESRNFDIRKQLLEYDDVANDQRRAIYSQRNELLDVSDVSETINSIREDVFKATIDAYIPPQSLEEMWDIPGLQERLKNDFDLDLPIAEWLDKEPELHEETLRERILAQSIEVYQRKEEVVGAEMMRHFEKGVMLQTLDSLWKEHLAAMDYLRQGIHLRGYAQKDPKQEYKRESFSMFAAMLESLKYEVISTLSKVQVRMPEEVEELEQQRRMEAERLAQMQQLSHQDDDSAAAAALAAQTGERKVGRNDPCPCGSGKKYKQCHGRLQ

Structure (SMILES)	Percent Effect [1] [%]	Percent Effect [2] [%]	Percent Effect [3] [%]	Percent Effect [4] [%]	Percent Effect (Trypanosoma cruzi) [%]	Percent Effect [5] [%]	Percent Effect [6] [%]	Percent Effect (Homo sapiens) [%]	Percent Effect [7] [%]	Percent Effect [8] [%]	Percent Effect [9] [%]
NC(=O)c1csc(C(=O)N2CCCCC2Cn2cccn2)c1 (configuration not stated)	-5.35	13.5	1.44	6.12	-0.279	-3.88	0.539	16.2	5.94	13.4	1.19
Cc1noc(-c2ccc(N3CCCC(C(=O)N4CCSCC4)C3)nc2)n1 (configuration not stated)	-5.7	-2.74	24	1.74	-3.92	-1.36	6.57	-0.682	1.07	2.5	-3.84
O=C(O)C(c1ccc2c(c1)OCCO2)N1CCCCCC1 (configuration not stated)	-4.06	5.33	0.637	5.42	-0.682	4.69	17.1	-7.93	9.29	13.6	-1.28
O=C(O)c1nnn(-c2ccc(F)c(F)c2)c1-c1ccncc1	-2.11	13.2	4.49	-2.68	-3.6	4.73	20.6	-18.7	2.13	2.6	-1.59
Cn1cccc1CCC(=O)N1CCC2(CC1)c1ccccc1CC2O (configuration not stated)	0.249	13	-1.66	10.8	4.23	-38.6	20.6	21.3	11.8	16.1	5.42
COCC(=O)N1CC[C@@H]2CN(Cc3cccc(Cl)c3)S(=O)(=O)[C@@H]2CC1	-3.3	10.7	-2.58	-5.34	-6.18	-55	9.74	5.42	-3.12	12.5	-5.91
CNc1cncc(C2CCCN(S(C)(=O)=O)C2)n1 (configuration not stated)	-1.57	-1.35	13.3	2.54	-6.92	3.48	17	23.6	1.07	6.49	-15.8
CS(=O)(=O)c1ccc(CNC2CCCN(c3cccnn3)C2)cc1 (configuration not stated)	-2.48	18.2	4.4	-0.526	0.686	6.53	12.5	9.14	8.57	21.2	-19
c1ncn(CC2CCCCN2Cc2noc(C3CC3)n2)n1 (configuration not stated)	-0.132	15.8	0.834	1.81	-1.69	-1.92	16.4	6.6	3.43	21.9	-12.9
NC(=O)C1CCN(C(=O)CCn2ccc3cc(Br)ccc32)CC1	-0.921	4.17	-4.65	21.5	2.43	14.6	2.63	-3.52	3.16	2.56	-4.07
CCn1ncc2c1CCCC2NCc1cc(Cl)c(OC)c(OC)c1 (configuration not stated)	-5.26	12.7	-8.16	14.8	3.31	3.04	-0.901	66.8	9.36	21.5	-6.2
CCN(CC)CCNC(=O)c1cnc(C(C)(C)C)s1	-3.73	0	2.58	-11.2	-3.64	2.88	8.21	0.408	0.493	-6.17	-0.603
CC1CN(C)c2ccccc2CN1C(=O)c1ccncc1 (configuration not stated)	-2.73	13.7	4.78	21.6	3.53	32.3	8.87	1.93	2.15	5	-3
N#Cc1cccnc1NCCNC(=O)N1CCCSCC1	-3.35	2.7	-4.19	3.38	8.11	-2.38	14.3	-19.3	3.7	12.2	-6.59
COc1ccc2nnc(CCCC(=O)NCCC3=CCCCC3)n2n1	-0.326	12	-1.46	-0.0396	4.71	-7.57	12.2	23.4	7.41	17.9	-9.92
O=C1COC2(COCCN(Cc3cccnc3)C2)CN1c1ccoc1 (configuration not stated)	-0.625	5.2	2.84	0.684	-10.6	7.1	4.87	8.52	0	1.28	-1.12
COc1ccccc1C1CNC(=O)c2nc(-c3cnn(C)c3)[nH]c2C1 (configuration not stated)	0.9	10.8	-0.668	22.2	3.48	1.43	10	5.8	5.82	17.1	-0.454
CCCNC(=O)CSc1nnc2[nH]c(=O)cc(CC)n12	-1.19	19.2	-3.66	6.46	1.37	-1.36	15.4	10.2	7.53	17.5	-7.28
CC(C(=O)NCc1ccc(N2CCNC(=O)C2)cc1)n1cncn1 (configuration not stated)	-6.76	26	-36.6	17.6	8.24	1.42	5.57	14.6	5.83	21.9	-12.2
Cc1cc(C(=O)N2CCCC2c2nnc3n2CCCCC3)no1 (configuration not stated)	-2.02	6.94	-6.41	-2.93	0.291	2.21	21.1	-18.8	6.32	12.8	-5.42
CN(CCCNC(=O)N1CCCC1c1ccsc1)c1ccccn1 (configuration not stated)	-0.565	28.6	-13.6	-0.894	1.5	3.92	12.5	25.5	9.71	19.5	-10.5
CS(=O)(=O)Cc1cccc(C(=O)NCC2Cc3ccccc3O2)c1 (configuration not stated)	-4.91	5.48	2.31	0.841	-2.74	5.46	17.9	-3.29	2.15	15	-4.73
